Experimental data reported in PubChem BioAssay (Tox21).
Inconclusive results are not listed. A call without a number means that no potency is given here. A number with no mark means an inactive call. Calls of active or inactive are those of the source. Unless noted, calls follow the shape of the dose curve; as a rule, active = well fitted curve in the direction sought with a large enough effect in the repeat runs; inconclusive = weak or mixed curves; inactive = no such curve, though single readings can be large; an effect the other way counts as inactive or inconclusive.

Experiments:
[1] = qHTS assay to identify small molecule agonists of the peroxisome proliferator-activated receptor delta (PPARd) signaling pathway - cell viability counter screen (AID 743211); also: nearly all actives have a fitted effect of over 55% in size
Procedure, shortened: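 Following 5 h plating at 37 C and 5% CO2, PPARd UAS-bla HEK293H cells took up test compounds for 17 h. Viability was quantified by luminescence 30 min after CellTiter-Glo addition at room temperature.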

[2] = target: Peroxisome proliferator-activated receptor delta (Homo sapiens) (UniProt Q03181); assay: qHTS assay to identify small molecule agonists of the peroxisome proliferator-activated receptor delta (PPARd) signaling pathway (AID 743212; calls by dose curve)
Peroxisome proliferator-activated receptor delta (Homo sapiens), sequence (Q03181 whole entry, looked up): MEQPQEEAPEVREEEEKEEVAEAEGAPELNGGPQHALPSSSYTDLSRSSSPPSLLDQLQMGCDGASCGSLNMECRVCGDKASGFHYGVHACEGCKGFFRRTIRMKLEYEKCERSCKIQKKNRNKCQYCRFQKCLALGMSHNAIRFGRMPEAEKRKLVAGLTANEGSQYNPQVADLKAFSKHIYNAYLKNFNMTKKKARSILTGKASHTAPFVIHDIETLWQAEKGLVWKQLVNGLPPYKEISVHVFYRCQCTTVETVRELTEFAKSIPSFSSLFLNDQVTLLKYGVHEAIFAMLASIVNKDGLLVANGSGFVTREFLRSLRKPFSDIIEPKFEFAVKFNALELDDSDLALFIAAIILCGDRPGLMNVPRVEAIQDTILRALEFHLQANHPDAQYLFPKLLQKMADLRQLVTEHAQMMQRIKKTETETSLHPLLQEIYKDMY
Procedure, shortened: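 A PPARd-bla HEK293H line with beta-lactamase under an Upstream Activator Sequence is treated with compounds at 37 C. Substrate loading for 2 h at room temperature precedes the fluorescence measurement.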

[3] = qHTS assay to identify small molecule antagonists of the peroxisome proliferator-activated receptor delta (PPARd) signaling pathway - cell viability counter screen (AID 743213); also: nearly all actives have a fitted effect of over 50% in size
Procedure, shortened: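 Cytotoxicity counter screen: CellTiter-Glo luminescence read 30 min after addition, in the same wells as the reporter assay. There, PPARd UAS-bla HEK293H cells (3000/well) were treated 17 h at 37 C with compound and 300 nM L165041.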

[4] = target: Peroxisome proliferator-activated receptor delta (Homo sapiens) (UniProt Q03181); assay: qHTS assay to identify small molecule antagonists of the peroxisome proliferator-activated receptor delta (PPARd) signaling pathway (AID 743215; active = well fitted inhibition curve with a large enough effect in the signal ratio in the repeat runs, not every such curve was filed as active; the % refers to the signal ratio;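 also: cells stimulated with agonist L165041 at 300 nM final during compound exposure; series mostly up to about 62 µM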)
Procedure, shortened: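 Antagonist-mode beta-lactamase reporter screen: HEK293H cells with UAS-bla under PPARd control, stimulated by 300 nM L165041 (final) alongside test compound for 17 h at 37 C, then FRET fluorescence after 2 h substrate incubation.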

[5] = target: Bile acid receptor (Homo sapiens) (UniProt Q96RI1); assay: qHTS assay to identify small molecule antagonists of the farnesoid-X-receptor (FXR) signaling pathway (AID 743217; active = well fitted inhibition curve with a large enough effect in the signal ratio in the repeat runs, not every such curve was filed as active; the % refers to the signal ratio)
Bile acid receptor (Homo sapiens), sequence (Q96RI1 whole entry, looked up): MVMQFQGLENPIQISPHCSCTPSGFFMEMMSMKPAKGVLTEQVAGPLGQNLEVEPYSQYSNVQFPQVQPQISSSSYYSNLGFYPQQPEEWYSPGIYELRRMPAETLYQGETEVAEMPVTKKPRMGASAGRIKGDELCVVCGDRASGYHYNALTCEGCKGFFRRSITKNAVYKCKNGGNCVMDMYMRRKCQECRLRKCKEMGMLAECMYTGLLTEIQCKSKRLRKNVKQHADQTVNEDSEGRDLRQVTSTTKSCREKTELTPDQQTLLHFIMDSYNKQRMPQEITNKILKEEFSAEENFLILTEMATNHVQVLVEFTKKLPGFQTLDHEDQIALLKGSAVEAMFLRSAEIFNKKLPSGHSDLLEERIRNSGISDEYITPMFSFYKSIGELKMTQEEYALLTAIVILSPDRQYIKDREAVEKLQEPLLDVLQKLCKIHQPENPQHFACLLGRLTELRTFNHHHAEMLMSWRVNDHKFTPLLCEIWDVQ
Procedure, shortened: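 Beta-lactamase reporter under UAS control in HEK 293T cells; compound exposure 16 h at 37 °C in the presence of chenodeoxycholic acid (50 uM final); signal from B/G FRET substrate after 2 h at room temperature.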

[6] = qHTS assay to identify small molecule agonists of the farnesoid-X-receptor (FXR) signaling pathway - cell viability counter screen (AID 743218); also: nearly all actives have a fitted effect of over 45% in size
Procedure, shortened: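 In GeneBLAzer FXR-UAS-bla HEK 293T cells, compounds act for 16 h at 37 C. Cell viability is then scored in the reporter wells by CellTiter-Glo, 30 min at RT, luminescence.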

[7] = target: Bile acid receptor (Homo sapiens) (UniProt Q96RI1); assay: qHTS assay to identify small molecule agonists of the farnesoid-X-receptor (FXR) signaling pathway (AID 743220; active = well fitted activation curve with a large enough effect in the signal ratio in the repeat runs, not every such curve was filed as active; the % refers to the signal ratio)
Procedure, shortened: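 Beta-lactamase reporter under UAS control in GeneBLAzer FXR HEK 293T cells (5000/well) measured with LiveBLAzer FRET substrate after 2 h at room temperature. Compound exposure lasted 16 h at 37C.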

[8] = qHTS assay to identify small molecule antagonists of the farnesoid-X-receptor (FXR) signaling pathway - cell viability counter screen (AID 743221; active = well fitted cell-killing curve with a large enough effect in the repeat runs, not every such curve was filed as active; also: nearly all actives have a fitted effect of over 50% in size)
Procedure, shortened: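 Compound effects on cell number were measured as CellTiter-Glo luminescence in HEK 293T cells expressing FXR-UAS-bla, after 16 h at 37 C with 50 uM CDCA (final).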

[9] = qHTS assay to identify small molecule agonists of the vitamin D receptor (VDR) signaling pathway - cell viability counter screen (AID 743224); also: series mostly up to about 63 µM; nearly all actives have a fitted effect of over 50% in size
Procedure, shortened: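 VDR-bla cell line, quantitative HTS format; 16 h compound incubation (37C, 5% CO2); ATP-based CellTiter-Glo luminescence measured in the reporter assay wells.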

[10] = qHTS assay to identify small molecule antagonists of the vitamin D receptor (VDR) signaling pathway - cell viability counter screen (AID 743225); also: nearly all actives have a fitted effect of over 50% in size
Procedure, shortened: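 In this counter screen, VDR-bla HEK 293T cells receive test compound plus 3 nM final calcitriol for 16 h at 37C. Room-temperature steps of 2 h with the beta-lactamase substrate, then 30 min with CellTiter-Glo, precede the luminescence read.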

[11] = qHTS assay to identify small molecule agonists of the NFkB signaling pathway (AID 1159509; active = well fitted curve in the direction sought with a large enough effect in the signal ratio in the repeat runs, not every such curve was filed as active; the % refers to the signal ratio; also: series mostly up to about 61 µM)
Procedure, shortened: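 NFkB-bla ME-180 cells carry a beta-lactamase reporter under an NF-kB response element. They were plated overnight, then exposed to compounds for 5 h at 37 C. Read-out is LiveBLAzer FRET after 1.5 hr at room temperature (405 nm excitation; 460/530 nm emission).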

[12] = qHTS assay to identify small molecule agonists of the endoplasmic reticulum stress response signaling pathway (AID 1159516; active = well fitted activation curve with a large enough effect in the signal ratio in the repeat runs, not every such curve was filed as active; the % refers to the signal ratio)
Procedure, shortened: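 ER stress element reporter (bla) in HeLa. 1,500 cells/well, overnight attachment; 5 hr compound; 2 hr RT substrate; dual-emission fluorescence.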

[13] = qHTS assay to identify small molecule agonists of the endoplasmic reticulum stress response signaling pathway - cell viability counter screen (AID 1159517; calls by dose curve)
Procedure, shortened: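 CellTiter-Glo was added to wells already read for beta-lactamase FRET, and luminescence was recorded 30 min later. Cells: ESRE-bla HeLa, 1,500 per well, compound exposure 5 hr at 37 C.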

[14] = qHTS assay to identify small molecule antagonists of the retinoid-related orphan receptor gamma (ROR-gamma) signaling pathway - cell viability counter screen (AID 1159520); also: nearly all actives have a fitted effect of over 50% in size
Procedure, shortened: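 Tet-on ROR gamma CHO cells (1,000/well) were plated 4 hr, given compounds in DMSO for 2 hr at 37 C, then induced with 1 uM final doxycycline for 16 hr. Viability was read as ATP by CellTiter-Glo luminescence after 30 min.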

[15] = target: Nuclear receptor ROR-gamma (Homo sapiens) (UniProt P51449); assay: qHTS assay to identify small molecule antagonists of the retinoid-related orphan receptor gamma (ROR-gamma) signaling pathway (AID 1159521; also: nearly all actives have a fitted effect of over 50% in size; also: potency is read from the fitted curve at half-maximal effect)
Procedure, shortened: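 Screening format: cell-based luciferase reporter in CHO cells with doxycycline-inducible RORγ. Compound pre-exposure lasts 2 h, doxycycline is 1 uM final, induction runs 16 h at 37 C, and ONE-Glo luminescence is read.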

[16] = qHTS assay to identify small molecule agonists of the AP-1 signaling pathway - cell viability counter screen (AID 1159525; calls by dose curve; also: nearly all actives have a fitted effect of over 55% in size)
Procedure, shortened: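 ME-180 AP-1-bla, 2500 cells/well, Opti-MEM + 0.5% dialyzed FBS; overnight 37 °C; cpd 15-pt titration, 5 h 37 °C; CellTiter-Glo 30 min RT; luminescence read; normalised to TOAB and DMSO controls.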

[17] = qHTS assay to identify small molecule agonists of the AP-1 signaling pathway (AID 1159526; calls by dose curve)
[18] = target: Vitamin D3 receptor (Homo sapiens) (UniProt P11473); assay: qHTS assay to identify small molecule agonists of the vitamin D receptor (VDR) signaling pathway (AID 743222; calls by dose curve)
Vitamin D3 receptor (Homo sapiens), sequence (P11473 whole entry, looked up): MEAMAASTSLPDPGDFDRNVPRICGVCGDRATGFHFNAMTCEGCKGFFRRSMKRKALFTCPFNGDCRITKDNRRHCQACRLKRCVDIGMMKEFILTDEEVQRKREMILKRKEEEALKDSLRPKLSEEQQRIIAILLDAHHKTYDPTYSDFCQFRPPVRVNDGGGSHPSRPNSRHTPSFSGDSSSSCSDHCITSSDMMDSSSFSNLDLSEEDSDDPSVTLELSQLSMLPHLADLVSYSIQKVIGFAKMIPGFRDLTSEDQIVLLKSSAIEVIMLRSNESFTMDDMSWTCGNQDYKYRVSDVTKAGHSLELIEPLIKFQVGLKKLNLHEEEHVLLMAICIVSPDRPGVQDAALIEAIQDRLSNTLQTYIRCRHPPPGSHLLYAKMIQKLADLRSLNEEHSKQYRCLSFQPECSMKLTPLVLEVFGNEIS
Procedure, shortened: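 Agonist activity measured in VDR-bla reporter cells. Exposure 16 h, 37C, 5% CO2; detection by B/G FRET substrate, 2 h RT.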

[19] = target: Vitamin D3 receptor (Homo sapiens) (UniProt P11473); assay: qHTS assay to identify small molecule antagonists of the vitamin D receptor (VDR) signaling pathway (AID 743223; active = well fitted inhibition curve with a large enough effect in the signal ratio in the repeat runs, not every such curve was filed as active; the % refers to the signal ratio)
Procedure, shortened: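 Beta-lactamase activity in VDR-bla cells is measured by FRET substrate fluorescence (2 h, room temperature) after cells spend 16 h at 37C with test compound and 3 nM final 1alpha,25-dihydroxyvitamin D3.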

[20] = qHTS assay to identify small molecule agonists of the NFkB signaling pathway - cell viability counter screen (AID 1159515; calls by dose curve; also: series mostly up to about 61 µM; nearly all actives have a fitted effect of over 55% in size)
Procedure, shortened: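 Viability in NFkB-bla ME-180 cells was measured by CellTiter-Glo luminescence, 30 min room temperature, in wells already treated 5 hr with compounds and read for reporter FRET.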

| SMILES | Potency [1] | Potency [2] | Potency [3] | Potency [4] | Potency [5] | Potency [6] | Potency [7] | Potency [8] | Potency [9] | Potency [10] | Potency [11] | Potency [12] | Potency [13] | Potency [14] | Potency [15] | Potency [16] | Potency [17] | Potency [18] | Potency [19] | Potency [20] |
| --- | --- | --- | --- | --- | --- | --- | --- | --- | --- | --- | --- | --- | --- | --- | --- | --- | --- | --- | --- | --- |
| CCCCCCC(C)(C)C(=O)O | inactive | inactive | inactive | inactive | inactive | inactive | inactive | inactive | inactive | inactive | inactive | inactive | inactive | inactive | inactive | inactive | inactive | – | – | – |
| O=C(Cn1ccnc1[N+](=O)[O-])NCCO | inactive | – | inactive | inactive | inactive | inactive | inactive | inactive | inactive | inactive | inactive | – | – | inactive | – | inactive | inactive | inactive | inactive | inactive |
| O=[N+]([O-])c1ccc(O/N=C/c2cc(Br)c(O)c(Br)c2)c([N+](=O)[O-])c1 | – | – | – | – | inactive | inactive | inactive | – | inactive | – | inactive | – | – | – | 6.82 µM (active) | – | – | inactive | inactive | inactive |
| Cc1ccc(OC(=O)c2ccccc2O)cc1 | inactive | inactive | inactive | inactive | – | inactive | – | inactive | – | – | inactive | inactive | inactive | inactive | inactive | inactive | inactive | inactive | inactive | – |
| CC(C)=CCC/C(C)=C/CC/C(C)=C/CCC(=O)OC/C=C(\C)CCC=C(C)C | inactive | inactive | inactive | inactive | – | inactive | – | inactive | inactive | inactive | inactive | inactive | inactive | inactive | inactive | inactive | inactive | – | – | – |
| c1ccc2sc(SN(C3CCCCC3)C3CCCCC3)nc2c1 | inactive | inactive | inactive | inactive | inactive | inactive | inactive | inactive | inactive | inactive | inactive | inactive | inactive | inactive | inactive | inactive | inactive | – | inactive | – |
| CC1CC(OC(=O)C(O)c2ccccc2)CC(C)(C)N1C (centres undefined) | inactive | inactive | – | inactive | – | inactive | – | inactive | inactive | inactive | inactive | – | – | inactive | – | inactive | inactive | – | – | inactive |
| O=C(O)CCCCCCCCCCCBr | inactive | inactive | inactive | inactive | – | inactive | – | inactive | inactive | – | inactive | inactive | inactive | inactive | inactive | inactive | inactive | – | – | – |
| COC(=O)CS | inactive | inactive | inactive | inactive | – | inactive | – | inactive | inactive | inactive | inactive | – | – | inactive | – | inactive | – | inactive | – | inactive |
